Laboratory results reported in the supplement of paper PMC10849652.
Of roughly 7,900 targets only a part is listed; those with a hit were picked by preference. About 0.6% of all pairs of compound and target were hits.

Experiments:
Assay in all cases: log2 fold change, soluble protein after heating vs DMSO (PISA); higher = thermal stabilisation; K562 cells, 10 uM, 30 min; active = over 0.2 and 3.5 SD of the protein, either way, in both replicates (recomputed)
[1] = compound: C#Cc1cccc(Nc2ncnc3cc(OCCOC)c(OCCOC)cc23)c1 [erlotinib]
Summary of the method: (§1)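 K562 cells at 2×10^6 cells/mL were exposed to 10 μM compound for 30 min, then aliquots were heated for 3 min across 48°C-58°C, pooled, and extracted in PBS containing 0.5% NP-40 at 4°C. The supernatant after 21,000xg for 90 min was taken as soluble protein and measured by TMTpro 16plex LC-MS/MS with channel sums equalised. Thermal stability is reported relative to control samples, with values from duplicates. Fold changes are given on a log2 scale.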

[2] = compound: C/C(=N\NC(=O)C1=CC(=CC=C1)S(=O)(=O)N2CCOCC2)/C3=C(C=CC(=C3)Cl)O
Summary of the method: as §1

[3] = compound: C1=CC(=C(C=C1Cl)C2=NC3=NC=CN=C3C(=N2)NC4=CC=NC=C4)F
Summary of the method: as §1

[4] = compound: C1=CC(=CC=C1C2=NC3=C(N2)C=C(C=C3)C(=O)N)OC4=CC=C(C=C4)Cl
Summary of the method: as §1

[5] = compound: C1=CC2=C(C=CC(=C2)/C=C\3/C(=O)NC(=NCC4=CC=CS4)S3)N=C1
Summary of the method: as §1

[6] = compound: C1=CC2=NC=CN=C2C=C1/C=C/3\C(=O)NC(=O)S3
Summary of the method: as §1

[7] = compound: C1=CC=C(C=C1)C2=NC(=C(N2)C3=CC=NC=C3)C4=CC(=C(C=C4)Cl)O
Summary of the method: as §1

[8] = compound: C1=CC=C2C(=C1)C3=NNC4=CC=CC(=C43)C2=O
Summary of the method: as §1

[9] = compound: C1CCN(C1)C(=O)NC2=CC=CC(=C2)NC3=NC=C(C(=N3)NCCC4=CN=CN4)Br
Summary of the method: as §1

[10] = compound: C1CN(CCC1(CC2=CC=C(C=C2)Cl)N)C3=NC=NC4=C3C=CN4
Summary of the method: as §1

Measured: log2 fold change

MAPKAPK2 (UniProt P49137)
UniProt P49137, sequence (P49137 whole entry, looked up): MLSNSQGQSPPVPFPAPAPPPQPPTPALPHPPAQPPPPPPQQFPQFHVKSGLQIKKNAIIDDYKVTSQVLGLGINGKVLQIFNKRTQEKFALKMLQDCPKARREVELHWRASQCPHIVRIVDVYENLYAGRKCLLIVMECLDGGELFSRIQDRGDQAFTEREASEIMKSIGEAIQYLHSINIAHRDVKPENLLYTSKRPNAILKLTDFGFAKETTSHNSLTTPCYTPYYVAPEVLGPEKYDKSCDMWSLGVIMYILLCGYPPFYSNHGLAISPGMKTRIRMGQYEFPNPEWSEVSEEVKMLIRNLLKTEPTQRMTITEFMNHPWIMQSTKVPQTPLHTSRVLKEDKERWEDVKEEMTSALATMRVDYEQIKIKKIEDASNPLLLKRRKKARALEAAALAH
inactive: [1] 0.033 | [2] 0.059 | [3] 0.186 | [4] -0.011 | [5] 0.064 | [6] 0.008 | [7] 0.207 | [8] -0.069 | [9] 0.047 | [10] 0.002

KCTD2 (UniProt Q14681)
inactive: [1] 0.177 | [2] -0.154 | [3] -0.125 | [4] -0.126 | [5] 0.158 | [6] -0.062 | [7] 0.055 | [8] -0.106 | [9] 0.26 | [10] -0.005

LPIN3 isoform 2 (UniProt Q9BQK8)
inactive: [1] 0.053 | [2] 0.062 | [3] 0.038 | [4] -0.045 | [5] 0.108 | [6] 0.022 | [7] -0.048 | [8] 0.022 | [9] 0.002 | [10] -0.014

MFGE8 (UniProt Q08431)
inactive: [1] -0.135 | [2] -0.032 | [3] -0.149 | [4] 0.045 | [5] -0.059 | [6] -0.024 | [7] 0.024 | [8] 0.095 | [9] -0.041 | [10] -0.066

LMNA (UniProt P02545)
UniProt P02545, sequence (P02545 whole entry, looked up): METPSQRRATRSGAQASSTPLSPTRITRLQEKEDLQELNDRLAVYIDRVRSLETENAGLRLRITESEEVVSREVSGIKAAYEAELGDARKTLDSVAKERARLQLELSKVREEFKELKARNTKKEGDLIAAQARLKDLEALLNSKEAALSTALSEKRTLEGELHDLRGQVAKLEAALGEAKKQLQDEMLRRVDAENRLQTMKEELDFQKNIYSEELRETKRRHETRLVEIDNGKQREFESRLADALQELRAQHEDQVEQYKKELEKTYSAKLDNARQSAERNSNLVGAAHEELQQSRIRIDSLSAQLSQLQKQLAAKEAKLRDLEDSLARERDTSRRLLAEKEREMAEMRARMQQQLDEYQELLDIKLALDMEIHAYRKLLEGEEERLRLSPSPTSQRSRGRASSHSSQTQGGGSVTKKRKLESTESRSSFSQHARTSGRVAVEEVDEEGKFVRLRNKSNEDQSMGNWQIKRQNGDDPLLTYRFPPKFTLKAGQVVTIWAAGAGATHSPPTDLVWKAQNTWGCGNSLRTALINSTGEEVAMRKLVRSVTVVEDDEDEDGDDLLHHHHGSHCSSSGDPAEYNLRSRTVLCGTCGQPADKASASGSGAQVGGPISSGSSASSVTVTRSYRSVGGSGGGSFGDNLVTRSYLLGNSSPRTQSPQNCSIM
inactive: [1] -0.025 | [2] 0.116 | [3] 0.009 | [4] -0.106 | [5] -0.031 | [6] 0.035 | [7] -0.049 | [8] -0.171 | [9] -0.086 | [10] 0.013

MAP1LC3B2 (UniProt A6NCE7)
inactive: [1] 0.009 | [2] 0.093 | [3] 0.038 | [4] 0 | [5] -0.031 | [6] 0.052 | [7] 0.016 | [8] 0.083 | [9] -0.002 | [10] 0.036

MAP4 isoform 5 (UniProt P27816)
inactive: [1] 0.056 | [2] -0.214 | [3] 0.038 | [4] -0.067 | [5] -0.031 | [6] -0.116 | [7] -0.051 | [8] 0.152

LUC7L3 (UniProt O95232)
UniProt O95232, sequence (O95232 whole entry, looked up): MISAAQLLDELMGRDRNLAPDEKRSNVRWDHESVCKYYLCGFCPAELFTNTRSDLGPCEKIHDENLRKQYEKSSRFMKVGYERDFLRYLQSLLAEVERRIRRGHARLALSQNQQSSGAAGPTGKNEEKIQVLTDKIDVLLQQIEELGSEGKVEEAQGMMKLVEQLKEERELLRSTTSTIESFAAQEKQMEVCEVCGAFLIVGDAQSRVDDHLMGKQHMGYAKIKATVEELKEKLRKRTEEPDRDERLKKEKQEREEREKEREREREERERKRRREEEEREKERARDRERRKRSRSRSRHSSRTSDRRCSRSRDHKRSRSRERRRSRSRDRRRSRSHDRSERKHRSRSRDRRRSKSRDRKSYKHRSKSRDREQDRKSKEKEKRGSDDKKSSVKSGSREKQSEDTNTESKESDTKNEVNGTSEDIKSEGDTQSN
inactive: [1] 0.011 | [2] 0.033 | [3] -0.018 | [4] 0.042 | [5] -0.093 | [6] -0.02 | [7] -0.043 | [8] -0.104 | [9] -0.002 | [10] -0.037

KIF2C (UniProt Q99661)
inactive: [1] 0.036 | [2] 0.09 | [3] 0.036 | [4] 0.021 | [5] 0.01 | [6] -0.004 | [7] 0.043 | [8] 0.019 | [9] -0.031 | [10] -0.103

LEMD2 (UniProt Q8NC56)
inactive: [1] 0.04 | [2] 0.007 | [3] -0.054 | [4] -0.002 | [5] 0.11 | [6] 0.001 | [7] 0.042 | [8] 0.008 | [9] -0.016 | [10] 0.046

MGST3 (UniProt O14880)
inactive: [1] -0.025 | [2] -0.03 | [3] 0.013 | [4] 0.003 | [5] 0.006 | [6] 0.041 | [7] -0.022 | [8] -0.023 | [9] 0.019 | [10] 0.016

INPP1 (UniProt P49441)
inactive: [1] 0.014 | [2] 0.006 | [3] 0.073 | [4] 0.059 | [5] 0.042 | [6] -0.01 | [7] 0.005 | [8] 0.044 | [9] 0.01 | [10] -0.101

LARP4 isoform 4 (UniProt Q71RC2)
inactive: [1] 0.015 | [2] 0.007 | [3] -0.123 | [4] 0.055 | [5] 0.086 | [6] 0.002 | [7] -0.028 | [8] -0.044 | [9] -0.004 | [10] -0.035

MAP2K7 isoform 4 (UniProt O14733)
inactive: [1] 0.021 | [2] -0.005 | [3] 0.061 | [4] 0.017 | [5] 0.01 | [6] 0.017 | [7] -0.009 | [8] -0.032 | [9] -0.012 | [10] 0.023

KPNB1 (UniProt Q14974)
inactive: [1] -0.001 | [2] 0.075 | [3] -0.03 | [4] -0.036 | [5] -0.028 | [6] 0.029 | [7] -0.049 | [8] -0.016 | [9] -0.034 | [10] -0.136

LENG8 (UniProt Q96PV6)
inactive: [1] -0.072 | [2] 0.133 | [3] 0.091 | [4] 0.108 | [5] -0.024 | [6] -0.037 | [7] -0.141 | [8] 0.096 | [9] 0.152 | [10] -0.229

IKZF1 (UniProt Q13422)
inactive: [1] -0.005 | [2] -0.018 | [3] -0.008 | [4] 0.002 | [5] -0.015 | [6] 0.019 | [7] -0.069 | [8] 0.144 | [9] 0.051 | [10] 0

MCU (UniProt Q8NE86)
UniProt Q8NE86, sequence (Q8NE86 whole entry, looked up): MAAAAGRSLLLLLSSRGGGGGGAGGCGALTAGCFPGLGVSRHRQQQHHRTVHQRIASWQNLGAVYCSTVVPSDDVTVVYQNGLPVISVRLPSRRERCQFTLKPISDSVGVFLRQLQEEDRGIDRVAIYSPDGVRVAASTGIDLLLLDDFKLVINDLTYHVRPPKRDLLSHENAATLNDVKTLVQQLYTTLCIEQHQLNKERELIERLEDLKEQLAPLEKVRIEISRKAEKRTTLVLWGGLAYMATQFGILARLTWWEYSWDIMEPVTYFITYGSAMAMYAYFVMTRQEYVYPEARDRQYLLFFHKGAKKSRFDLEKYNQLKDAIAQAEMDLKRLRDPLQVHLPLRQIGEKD
inactive: [1] 0.007 | [2] 0.042 | [3] 0.083 | [4] 0.008 | [5] 0.027 | [6] 0.013 | [7] 0.001 | [8] 0.014 | [9] 0.004 | [10] 0.013

LTN1 isoform 3 (UniProt O94822)
UniProt O94822, sequence (O94822 whole entry, looked up): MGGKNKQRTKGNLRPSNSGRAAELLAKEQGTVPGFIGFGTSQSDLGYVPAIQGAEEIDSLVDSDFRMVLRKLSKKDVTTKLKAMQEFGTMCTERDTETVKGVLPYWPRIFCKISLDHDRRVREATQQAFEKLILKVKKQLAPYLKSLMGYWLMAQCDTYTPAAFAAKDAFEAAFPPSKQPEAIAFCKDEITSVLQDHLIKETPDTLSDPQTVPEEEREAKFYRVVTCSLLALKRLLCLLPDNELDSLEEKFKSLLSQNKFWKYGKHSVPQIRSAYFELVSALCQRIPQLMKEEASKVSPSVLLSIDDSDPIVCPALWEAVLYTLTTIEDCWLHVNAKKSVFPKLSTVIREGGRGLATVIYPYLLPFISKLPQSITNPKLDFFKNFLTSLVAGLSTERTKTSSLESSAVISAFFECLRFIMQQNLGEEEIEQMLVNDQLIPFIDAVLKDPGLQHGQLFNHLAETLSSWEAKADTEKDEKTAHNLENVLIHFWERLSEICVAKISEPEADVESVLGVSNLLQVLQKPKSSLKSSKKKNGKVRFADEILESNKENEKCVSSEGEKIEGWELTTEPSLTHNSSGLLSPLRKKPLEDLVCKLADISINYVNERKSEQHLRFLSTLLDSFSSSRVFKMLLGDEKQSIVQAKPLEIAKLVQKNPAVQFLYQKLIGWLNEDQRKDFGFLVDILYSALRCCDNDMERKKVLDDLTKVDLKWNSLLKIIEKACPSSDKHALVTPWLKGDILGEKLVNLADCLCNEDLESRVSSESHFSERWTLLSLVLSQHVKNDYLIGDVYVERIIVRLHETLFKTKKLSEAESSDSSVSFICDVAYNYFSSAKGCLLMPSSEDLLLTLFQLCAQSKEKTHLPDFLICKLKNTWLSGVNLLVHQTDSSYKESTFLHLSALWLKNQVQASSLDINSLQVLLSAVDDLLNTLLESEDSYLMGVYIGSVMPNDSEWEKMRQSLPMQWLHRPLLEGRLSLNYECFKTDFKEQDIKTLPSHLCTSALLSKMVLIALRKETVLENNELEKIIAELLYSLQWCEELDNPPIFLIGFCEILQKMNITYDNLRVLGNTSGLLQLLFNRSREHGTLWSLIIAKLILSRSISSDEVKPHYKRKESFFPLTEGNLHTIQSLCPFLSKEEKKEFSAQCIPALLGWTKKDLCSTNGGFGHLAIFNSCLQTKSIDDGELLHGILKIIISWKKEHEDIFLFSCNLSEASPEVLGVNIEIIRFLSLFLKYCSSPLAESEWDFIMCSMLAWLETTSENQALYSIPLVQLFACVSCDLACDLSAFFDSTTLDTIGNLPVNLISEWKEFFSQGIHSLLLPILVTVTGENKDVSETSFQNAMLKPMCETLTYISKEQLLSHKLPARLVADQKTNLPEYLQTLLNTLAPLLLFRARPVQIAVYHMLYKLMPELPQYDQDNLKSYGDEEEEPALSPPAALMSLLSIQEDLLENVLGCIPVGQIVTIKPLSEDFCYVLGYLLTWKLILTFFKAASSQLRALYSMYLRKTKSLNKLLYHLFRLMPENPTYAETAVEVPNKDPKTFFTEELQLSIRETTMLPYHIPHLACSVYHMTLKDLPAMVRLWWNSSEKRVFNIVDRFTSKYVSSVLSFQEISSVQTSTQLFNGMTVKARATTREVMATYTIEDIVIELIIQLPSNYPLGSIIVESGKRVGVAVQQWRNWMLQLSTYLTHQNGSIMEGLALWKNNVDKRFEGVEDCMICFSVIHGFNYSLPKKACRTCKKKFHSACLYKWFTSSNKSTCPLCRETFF
inactive: [1] 0.026 | [2] 0.114 | [3] -0.021 | [4] -0.02 | [5] 0.032 | [6] -0.021 | [7] -0.027 | [8] -0.056 | [9] -0.027 | [10] -0.031

MAGI1 (UniProt Q96QZ7)
inactive: [1] -0.022 | [2] 0 | [3] -0.083 | [4] 0.049 | [5] -0.008 | [6] 0.018 | [7] -0.015 | [8] -0.016 | [9] 0.012 | [10] -0.047

KIF21A isoform 4 (UniProt Q7Z4S6)
inactive: [1] 0.017 | [2] 0.056 | [3] -0.043 | [4] -0.016 | [5] -0.023 | [6] 0.006 | [7] -0.075 | [8] -0.065 | [9] -0.144 | [10] -0.233

KSR1 (UniProt Q8IVT5)
inactive: [1] 0.082 | [2] 0.004 | [3] 0.044 | [4] -0.044 | [5] 0.162 | [6] 0.058 | [7] 0.185 | [8] -0.106 | [9] -0.088 | [10] 0.058

ITM2C (UniProt Q9NQX7)
inactive: [1] -0.078 | [2] -0.019 | [3] 0.013 | [4] -0.297 | [5] -0.023 | [6] 0.062 | [7] -0.029 | [8] 0.052

MASTL (UniProt Q96GX5)
inactive: [1] 0.008 | [2] 0.045 | [3] 0.026 | [4] -0.015 | [5] -0.076 | [6] 0.124 | [7] -0.087 | [8] 0.007

LMF2 (UniProt Q9BU23)
active: [4] 0.434
inactive: [1] -0.017 | [2] 0.002 | [3] -0.005 | [5] 0.055 | [6] -0.012 | [7] 0.006 | [8] 0.052 | [9] -0.021 | [10] 0.021

LONP2 (UniProt Q86WA8)
inactive: [1] 0.07 | [2] -0.111 | [3] 0.263 | [4] 0.131 | [5] -0.021 | [6] 0.065 | [7] 0.168 | [8] 0.067 | [9] -0.037 | [10] -0.002

KPNA1 (UniProt P52294)
UniProt P52294, sequence (P52294 whole entry, looked up): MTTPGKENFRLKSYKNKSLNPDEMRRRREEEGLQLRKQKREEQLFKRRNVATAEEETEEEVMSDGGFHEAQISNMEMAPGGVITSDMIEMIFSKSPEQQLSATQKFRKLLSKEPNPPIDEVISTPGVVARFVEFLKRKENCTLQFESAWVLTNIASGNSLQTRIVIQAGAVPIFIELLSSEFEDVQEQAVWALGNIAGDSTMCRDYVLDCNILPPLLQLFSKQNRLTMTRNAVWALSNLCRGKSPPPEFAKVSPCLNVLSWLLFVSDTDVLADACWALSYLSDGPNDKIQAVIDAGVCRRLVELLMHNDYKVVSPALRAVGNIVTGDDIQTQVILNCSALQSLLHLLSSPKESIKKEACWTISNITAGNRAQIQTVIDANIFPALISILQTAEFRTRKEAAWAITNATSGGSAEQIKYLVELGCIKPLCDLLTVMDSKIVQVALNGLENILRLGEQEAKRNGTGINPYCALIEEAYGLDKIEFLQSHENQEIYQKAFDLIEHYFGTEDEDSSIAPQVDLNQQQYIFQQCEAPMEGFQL
inactive: [1] -0.042 | [2] 0.09 | [3] -0.053 | [4] -0.037 | [5] -0.011 | [6] 0.009 | [7] 0.035 | [8] -0.061 | [9] -0.032 | [10] -0.07

MED8 isoform 2 (UniProt Q96G25)
inactive: [1] 0.017 | [2] -0.19 | [3] -0.056 | [4] 0.035 | [5] -0.031 | [6] 0.152 | [7] -0.153 | [8] -0.196

IRF2BPL (UniProt Q9H1B7)
UniProt Q9H1B7, sequence (Q9H1B7 whole entry, looked up): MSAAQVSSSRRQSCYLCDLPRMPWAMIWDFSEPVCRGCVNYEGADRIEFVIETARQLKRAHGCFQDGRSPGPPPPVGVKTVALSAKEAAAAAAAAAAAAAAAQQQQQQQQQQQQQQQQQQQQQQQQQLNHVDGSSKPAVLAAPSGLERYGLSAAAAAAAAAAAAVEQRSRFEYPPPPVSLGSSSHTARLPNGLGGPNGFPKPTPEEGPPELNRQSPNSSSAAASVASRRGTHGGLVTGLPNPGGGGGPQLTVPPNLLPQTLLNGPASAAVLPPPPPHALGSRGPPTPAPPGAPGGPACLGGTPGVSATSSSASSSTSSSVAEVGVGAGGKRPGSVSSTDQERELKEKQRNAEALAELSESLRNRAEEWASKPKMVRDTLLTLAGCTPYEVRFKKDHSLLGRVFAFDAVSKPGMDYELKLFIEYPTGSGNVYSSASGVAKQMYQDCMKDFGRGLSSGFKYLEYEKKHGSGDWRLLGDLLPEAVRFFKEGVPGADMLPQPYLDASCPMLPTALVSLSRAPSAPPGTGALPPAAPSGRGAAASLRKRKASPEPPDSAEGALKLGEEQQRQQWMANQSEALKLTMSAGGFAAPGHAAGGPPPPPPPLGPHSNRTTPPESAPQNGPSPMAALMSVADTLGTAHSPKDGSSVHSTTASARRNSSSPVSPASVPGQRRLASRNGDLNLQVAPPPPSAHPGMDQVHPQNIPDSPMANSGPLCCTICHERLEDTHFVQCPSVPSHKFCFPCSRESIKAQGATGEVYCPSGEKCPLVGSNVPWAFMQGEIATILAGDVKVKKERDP
inactive: [1] -0.021 | [2] 0.023 | [3] 0.068 | [4] 0.04 | [5] -0.03 | [6] 0.064 | [7] 0.089 | [8] 0.025 | [9] -0.041 | [10] -0.022

MAPKAPK3 (UniProt Q16644)
inactive: [1] 0.034 | [2] -0.012 | [4] -0.041 | [5] 0.024 | [6] -0.069 | [7] 0.256 | [8] 0.029 | [9] 0.021 | [10] -0.054
active: [3] 0.431
